# Out of some 190,000 compounds screened, about 810 (0.43%) were called active. The sample as a whole holds a higher share of actives than the screen did. A number with no mark means an inactive call. No stated cut-off is given here; in the data, active means inhibition above about 50%; inactive means the rest.
# Target: Mannose-6-phosphate isomerase (Homo sapiens) (UniProt P34949)
# Experiment: MPI enzyme activity inhibition – biochemical, fluorescence intensity, coupled assay, primary screen (AID 1209);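 further: plate controls were DMSO vehicle for no effect and wells lacking substrate for full effect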
# Details: purified PMI enzyme, at 20 µM, active compounds read high
# Chain of Mannose-6-phosphate isomerase (Homo sapiens) (P34949 whole entry, looked up): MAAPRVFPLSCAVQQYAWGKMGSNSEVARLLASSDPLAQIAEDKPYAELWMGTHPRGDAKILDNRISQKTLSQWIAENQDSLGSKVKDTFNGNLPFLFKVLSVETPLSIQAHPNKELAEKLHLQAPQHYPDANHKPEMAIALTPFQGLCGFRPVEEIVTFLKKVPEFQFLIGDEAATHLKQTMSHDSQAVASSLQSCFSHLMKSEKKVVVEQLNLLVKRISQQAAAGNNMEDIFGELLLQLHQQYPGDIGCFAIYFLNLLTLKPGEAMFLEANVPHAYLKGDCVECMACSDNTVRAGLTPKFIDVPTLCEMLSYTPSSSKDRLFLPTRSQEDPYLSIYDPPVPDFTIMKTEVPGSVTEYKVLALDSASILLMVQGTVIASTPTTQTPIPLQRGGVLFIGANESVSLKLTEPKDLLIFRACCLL
row,SMILES,inhibition
1,CCc1cccc(CC)c1NC(=O)c1cc(CN2C(=O)c3ccccc3C2=O)ccc1OC,3%
2,S=C(Nc1cccnc1)Nc1cccc2cnccc12,47.5%
3,CCOC(=O)N1CCN(Cc2ccc(F)cc2F)CC1,-1.3%
4,Cc1cc(C)n2nc(CCc3nc4nc(C)cc(C)n4n3)nc2n1,-4.4%
5,CCOC(=O)c1sc(NC(=O)CSc2n[nH]c(-c3ccncc3)n2)c(C#N)c1C,-4.9%
6,CCC(=O)Nc1cc2nn(-c3ccc(C)cc3)nc2cc1C,-2.8%
7,CCCCc1nc(Cl)c(C#N)c2c1CSC(C)(C)C2,13.1%
8,O=C(c1cccnc1)N1N=C(C2CCCCC2)CC1(O)C(F)(F)F (stereo not given),-7.1%
9,CC(=O)c1ccc(NC(=S)N2CCN(c3cccc(Cl)c3)CC2)cc1,-6.5%
10,Cc1ccc(N2C(=O)CC(SCC(=O)Nc3ccc(S(N)(=O)=O)cc3)C2=O)cc1 (stereo not given),16.8%
11,Cc1[nH]c(=S)[nH]c(=O)c1CCCO,12.6%
12,O=c1c(O)c(-c2ccc(O)cc2O)oc2cc(O)cc(O)c12,-15.2%
13,Cn1cc(CNCc2cnc3ccccn23)c(-c2ccc(Oc3ccccc3)cc2)n1,4.9%
14,CCCC[n+]1c(C)sc2cc(OC)ccc21,16.5%
15,CCN=c1scc(C)n1/N=C/c1ccsc1,-6.7%
16,O=C1Nc2ccccc2C12OCCO2,-6.7%
17,Oc1ccc(C(=S)N2CCN(c3cccc(Cl)c3)CC2)cc1,59.2% (active)
18,C/C(=N\NC(N)=S)C1C2C3CC4C5CC(C42)C1C53 (stereo not given),0.3%
19,N#CC(C(=O)NC1CCCCC1)c1nc2ccccc2nc1N1CCN(c2ccc(F)cc2)CC1 (stereo not given),7.4%
20,Nc1cc(C(=O)OCC(=O)NCc2ccco2)ccc1Cl,-6.8%
21,Cc1ccccc1-c1nnc(NC(=O)c2cc3ccccc3oc2=O)s1,-1.2%
22,O=c1cc2[nH]c3ccccc3c(=O)n2nc1-c1ccccc1,63.9% (active)

row,SMILES,inhibition
1,CN(CCO)C1=CC(=O)CC(C)(C)C1,-12.5%
2,CC1CCCN(CCOc2ccc(Br)cc2)C1 (stereo not given),-8.8%
3,COc1ccc2c(c1)C(=O)N(c1ccccc1C)C(=O)C2(C)C,-9.2%
4,CC(C)CCNC(=O)Cc1ccc(Nc2nc(=S)[nH]c3ccccc23)cc1,51.6% (active)
5,COc1ccc(NC(=O)C2(c3ccccc3)CCCC2)cc1,18.9%
6,N#Cc1c2ccc(OCC(N)=O)cc2n2ccccc12,65.3% (active)
7,Cc1cccc(CSC2=NCCN2C(=O)C2CC2)c1,5.8%
8,CCN(CC)S(=O)(=O)c1ccc(NC(=O)C2CCCN(C(=O)c3ccc(Cl)cc3)C2)cc1 (stereo not given),14.2%
9,O=[N+]([O-])c1nn(-c2ccccc2)n(O)c1=NCCc1ccccc1,-5.6%
10,COc1ccc(NC(=S)Nc2cccc3cnccc23)cc1,64.2% (active)
11,COc1ccc(-n2ccnc2SCC(=O)NC2CCCC2)c(OC)c1,-3.3%
12,O=C(N/N=C/c1c[nH]c2ccccc12)c1sc2ccccc2c1Cl,17.1%
13,COC(=O)CN(c1ccc(Cl)cc1C)S(C)(=O)=O,1.2%
14,COc1cccc(N2CCN(c3c4c(nc5ncnn35)CCC4)CC2)c1,-1.8%
15,COc1cc(/C=C2\CC/C(=C\c3cc(OC)c(O)c(OC)c3)C2=O)cc(OC)c1O,59.3% (active)
16,N#CC(=C1CCCC1)c1nc(-c2cc3ccccc3oc2=O)cs1,1.4%
17,C=CC[n+]1ccc(/C=C2\C=Cc3cc(C)ccc3N2CC)c2ccccc21,64.5% (active)
18,CCN1CCN(S(=O)(=O)c2cc(OCC(=O)NC3CCCCC3)c(C)cc2Cl)CC1,11.7%
19,CCOc1ccc(OCCn2c(=S)[nH]c3c(N)ncnc32)cc1,11%
20,CC(C)N(C(=O)c1sc2cc([N+](=O)[O-])ccc2c1Cl)C(C)C,0.2%
21,CCOc1c(Cl)cc(CNC(C)(C)CC(C)(C)C)cc1OC,4.6%
22,C/C=C/c1c(F)c(F)c(Oc2ccc(C(=O)O)cc2)c(F)c1F,-3.5%

row,SMILES,inhibition
1,CNc1nc2[nH]c(=O)c3c(c2s1)OC(N)=C(C#N)C3c1cccc(F)c1 (stereo not given),39.7%
2,CN(C)/C=N/c1ncc(C(=O)c2ccc(Cl)cc2)s1,0.8%
3,C=C(C)C1Cc2c(C)nn(-c3ccccn3)c2C1 (stereo not given),-7.4%
4,CCOC(=O)c1c(-c2ccc(C)s2)csc1NC(=O)c1cccs1,1.1%
5,CCN(CC)c1ccc(NC(=O)c2ccccc2F)cc1S(=O)(=O)Nc1ccccc1OC,15.4%
6,COc1cccc(C(=O)/C=C/c2ccc(N3CCCCC3)c([N+](=O)[O-])c2)c1,14.3%
7,O=c1/c(=C\c2cccnc2)sc2nc3ccccc3n12,7%
8,COc1ccc(C(=O)CCC(C)(C)[N+](=O)[O-])cc1,-6.3%
9,CCN(CC)S(=O)(=O)c1ccc(NC(=O)c2cc(-c3cccs3)nc3ccccc23)cc1,-4.8%
10,COc1ccc(-n2c(COc3ccc(C)cc3)nnc2SCc2ccc(C#N)cc2)cc1,10.6%
11,Cn1c(=Nc2ccc(N3CCOCC3)cc2)ccc2ccccc21,78.4% (active)
12,Cc1ccc(S(=O)(=O)NCC(=O)N(c2ccccc2)C(C(=O)NCc2ccccc2)c2ccco2)cc1 (stereo not given),57.1% (active)
13,C=CCN1C(=O)S/C(=C/c2ccc(Sc3nc4ccccc4[nH]3)o2)C1=O,44.5%
14,Cc1ccc(NC(=S)C2=C(O)c3sccc3N(C)S2(=O)=O)cc1,56.1% (active)
15,CCN(CC)S(=O)(=O)c1ccc(OC)c(NC(=O)Cc2cccs2)c1,-11.3%
16,O=C(N/C(=C\c1cccc([N+](=O)[O-])c1)C(=O)N1CCOCC1)c1ccc([N+](=O)[O-])cc1,12.3%
17,C=CCn1c(NC(=O)c2ccco2)c(S(=O)(=O)c2ccccc2)c2nc3ccccc3nc21,7.1%
18,CCOC(=O)c1c(NC(=O)CCl)sc(C(=O)N(CC)CC)c1C,-11.1%
19,CSc1ccccc1NC(=O)c1cc(-c2cccnc2)nc2ccc(Br)cc12,-3%
20,O=C(/C=C/c1ccc(Br)cc1)NC(=S)NNC(=O)c1ccco1,-1.2%
21,Cc1nn(CC(=O)NCCc2ccccc2)c(C)c1[N+](=O)[O-],2.6%
